Source: PubChem BioAssay (NCI)
The panel holds about 83,000 compounds, 20% with a hit somewhere; the sample as a whole holds those more often.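 Values shown are percent growth following 48 h exposure of cells in 96-well plates to a single concentration of compound; below 10 was considered active.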 Values without a mark were called inactive. Active and inactive are the calls of the source.

Tests used:
Experiment in all cases: NCI-60 one-dose screen, 48 h (100 = growth as untreated, 0 = no growth, -100 = all killed)
Settings in all cases: 10 µM unless noted
[1] = test system: BT-549 breast
[2] = test system: MDA-MB-435 melanoma
[3] = test system: SW-620 colon
[4] = test system: MCF7 breast
[5] = test system: HCT-116 colon
[6] = test system: KM12 colon
[7] = test system: HCC-2998 colon

| Structure (SMILES) | growth [1] | growth [2] | growth [3] | growth [4] | growth [5] | growth [6] | growth [7] |
| --- | --- | --- | --- | --- | --- | --- | --- |
| O=C(/C=C/c1ccc(Cl)cc1)c1ccccc1 | 104% | 97% | 89.3% | 24.1% | 54% | 77.1% | – |
| CCCCSc1cc(C)nc(N)n1 | 88.8% | 97.2% | 97.8% | 94.5% | 90.7% | 98.8% | – |
| O=C(/C(=C/c1cccc([N+](=O)[O-])c1)c1ccccc1)c1ccccc1 | 33.1% | 7.47% (active) | 10.9% | 26.7% | 8.24% (active) | 18.3% | – |
| CO[C@H]1/C=C/O[C@@]2(C)Oc3c(C)c(O)c4c(O)c(c(/C=N/N5C(C)CN(Cc6ccccc6)CC5C)c(O)c4c3C2=O)NC(=O)/C(C)=C\C=C\[C@H](C)[C@H](O)[C@@H](C)[C@@H](O)[C@@H](C)[C@H](OC(C)=O)[C@@H]1C (some centres not stated) | 125% | 86.6% | 80.1% | 44.6% | 37.9% | 52.6% | – |
| COc1cc(OC)c2cc(C(=O)O)c(=O)oc2c1 | 77.5% | 76.8% | 103% | 94.2% | 103% | 114% | – |
| c1ccc(-c2nn[nH]n2)c(-c2ccc(CN3CCN(c4nsc5ccccc45)CC3)cc2)c1 | 106% | 92.2% | 88.7% | 85.6% | 76.9% | 101% | – |
| Cc1ccc(C(C)C)cc1NC(=O)Nc1ccc([N+](=O)[O-])cc1 | -1.5% (active) | 11% | 10.5% | -10.2% (active) | -23.2% (active) | 2.72% (active) | – |
| COc1cc(/C=C/C(=O)Nc2ccc3c(c2)/C(=C\c2cccn2C)C(=O)N3)cc(OC)c1OC | 46.6% | 59.9% | 83.1% | 1.79% (active) | 37.3% | 33.8% | – |
| CC1(C)OC(=O)C(=Cc2ccccc2Br)C(=O)O1 | 107% | 98% | 96.2% | 102% | 79.3% | 108% | – |
| COc1cc(/C=C/C(=O)c2c(-c3ccc(Cl)cc3)nc3sc(C)nn23)cc(OC)c1OC | 79.3% | 73.9% | 59.6% | 38.1% | 50.2% | 73.6% | – |
| CC/C=C\C=C/C(=O)N/C=C/CC1Cc2cccc(O)c2C(=O)O1 (configuration not stated) | 75.2% | -52.1% (active) | 26.9% | 67.3% | 33.8% | 42.1% | – |
| NC(N)=N/N=C(/c1ccccc1)c1ccc(Cl)cc1 | 70.2% | -54.4% (active) | 47.6% | 11.3% | 24.9% | 28.3% | – |
| CN(C)c1ccc(/C=C\c2ccnc3ccccc23)cc1 | -0.99% (active) | 33.6% | 87.7% | 39.1% | 62.6% | 55.8% | – |
| CCCCCCCCCCC[C@@H](C[C@H]1OC(=O)[C@H]1CCCCCC)OC(=O)[C@@H](CC(C)C)NC=O | 31.6% | 69% | 77.6% | – | 34% | 53% | 55.1% |
| CC12CCCCC1C(C(N)=O)C(=O)O2 (configuration not stated) | 113% | 120% | – | 99.3% | 112% | – | 99.6% |
| CC[C@@H]1OC(=O)[C@H](C)[C@@H](O[C@H]2C[C@@](C)(OC)[C@@H](O)[C@H](C)O2)[C@H](C)[C@@H](O[C@@H]2O[C@H](C)C[C@H](N(C)C)[C@H]2O)[C@](C)(O)C[C@@H](C)[C@@H]2N[C@@H](COCCOC)O[C@H]([C@H]2C)[C@]1(C)O | 92.2% | 106% | 111% | – | 85.6% | 126% | 98.9% |
| Clc1ccc(CCC(Cn2ccnc2)Sc2c(Cl)cccc2Cl)cc1 (configuration not stated) | 52% | 53.9% | 65.2% | – | 23.2% | 51.8% | 56.6% |

| Structure (SMILES) | growth [1] | growth [2] | growth [3] | growth [4] | growth [5] | growth [6] | growth [7] |
| --- | --- | --- | --- | --- | --- | --- | --- |
| NC(=O)c1ncn([C@@H]2O[C@H](CO)[C@@H](O)[C@H]2O)n1 | 105% | 101% | 71.5% | – | 89.6% | 100% | 87.6% |
| Cc1ccsc1/C=C/C1=NCCCN1C | 102% | 103% | 105% | – | 103% | 114% | 102% |
| CO[C@H]1/C=C/O[C@@]2(C)Oc3c(C)c(O)c4c(O)c(c(/C=N/N5CCN(C)CC5)c(O)c4c3C2=O)NC(=O)/C(C)=C\C=C\C(C)[C@H](O)[C@@H](C)[C@@H](O)[C@@H](C)[C@@H](OC(C)=O)[C@@H]1C (some centres not stated) | 99.2% | 103% | – | 98.7% | 101% | 100% | 99.5% |
| C[C@@H]1CC[C@H]2[C@@H](C)C(O)O[C@@H]3O[C@]4(C)CC[C@@H]1[C@]32OO4 (some centres not stated) | 32.3% | 2.52% (active) | 17.5% | – | 8.03% (active) | 18.3% | 41.3% |
| O=C(NCCc1ccccc1)C1CCC(=O)N1Cc1ccc(Br)cc1 (configuration not stated) | 107% | 110% | – | 102% | 77.9% | 106% | 108% |
| CC(=O)O[C@H]1C(=O)[C@@]2(C)C([C@H](OC(=O)c3ccccc3)[C@]3(O)C[C@H](OC(=O)[C@H](O)[C@@H](NC(=O)c4ccccc4)c4ccccc4)C(C)=C1C3(C)C)[C@]1(OC(C)=O)CO[C@@H]1C[C@@H]2O (some centres not stated) | 30.5% | -11.5% (active) | 43.4% | – | 7.81% (active) | 9.05% (active) | -22.4% (active) |
| COc1ccc(-c2c(-c3cc(OC)c(OC)c(OC)c3)noc2N)cc1 | 13.2% | -6.19% (active) | – | 17.1% | 8.77% (active) | 7.28% (active) | 17.4% |
| CCOC(=O)C1=C(COCCN)NC(C)=C(C(=O)OC)C1c1ccccc1Cl (configuration not stated) | 86.5% | 68.7% | 53.4% | – | 45.9% | 68.9% | 3.32% (active) |
| Cc1c(C(N)=O)sc2c1C(=O)N(Cc1ccccc1)C1=NN=C(c3ccc(Cl)cc3)CN12 | 58.2% | 66.3% | – | 37.8% | 18.8% | 42.6% | 40.9% |
| Cc1nc2c(O)cccc2cc1CO | 149% | 109% | – | 96.8% | 107% | 113% | 103% |
| COc1ccc(/C=C/C(=O)Nc2cccnc2Nc2ccc(F)cc2)cc1 | 89.3% | 94.4% | – | 88.3% | 91.3% | 107% | 106% |
| Nc1c2ccccc2nc2ccccc12 (tested in a mixture with another compound) | 57.3% | 18.6% | 15.6% | – | 13.6% | 23% | 28.7% |
| C=CC1=C(C(=O)O)N2C(=O)[C@@H](NC(=O)/C(=N\O)c3csc(N)n3)[C@H]2SC1 (stereo in doubt) | 118% | 109% | 106% | – | 105% | 112% | 105% |
| COc1c(C)c2c(c(O)c1C/C=C(\C)CCC(=O)OCCN1CCOCC1)C(=O)OC2 | 40.4% | 26.2% | 19.6% | – | 14% | 27.8% | 18.1% |
| COc1cc([C@@H]2c3cc4c(cc3C(O[C@@H]3O[C@@H]5CO[C@@H](c6cccs6)OC5[C@H](O)[C@H]3O)C3COC(=O)[C@@H]32)OCO4)cc(OC)c1O (some centres not stated) | -20.3% (active) | -21.1% (active) | -8.91% (active) | – | -56.7% (active) | -45.9% (active) | -76.4% (active) |
| CC(C)(C)c1ccc(C(O)CCCN2CCC(C(O)(c3ccccc3)c3ccccc3)CC2)cc1 (configuration not stated) | 42.1% | -93.2% (active) | -77.1% (active) | – | -100% (active) | -73.5% (active) | -90.1% (active) |
